Results filed as inconclusive are left out. Activity calls are given as the source filed them. How the source made its calls, unless noted: active means hit-call score of the fitted dose curve at least 0.9, where 1 is the maximum; inactive means score below 0.9.
What was measured:
[1] = ACEA_ER_80hr: ACEA Biosciences xCELLigence Real-Time Cell Analysis on Estrogen Receptor Agonism for Proliferation (AID 2282667; active means hit-call score of the fitted dose curve at least 0.9, where 1 is the maximum); conditions: T47D proliferation, impedance (xCELLigence), 80 h
Method in brief: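 Real-time electrical impedance tracked growth of the human breast line T47D, with the 80 h post-dosing value used. Dosing spanned eight 1:4 steps down from a 100 uM final top concentration, run in duplicate.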

[2] = APR_HepG2_CellCycleArrest_24hr: Apredica 24-hour HepG2 Assay for Cell Cycle Arrest (AID 2282905); conditions: imaging, actives raise or lower the signal;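 further: cell cycle arrest scored as ratio of 2N to 4N nuclear DNA content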
Method in brief: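 HepG2 cells were exposed to compounds at 0.39–200 uM (ten concentrations, duplicate) in 0.5% v/v DMSO for 24 hr. After formaldehyde fixation and Triton permeabilization, Hoechst 33342-stained nuclei were imaged at 20x; DNA content was quantified, with bidirectional fitting against DMSO.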

[3] = APR_HepG2_NuclearSize_24hr: Apredica 24-hour HepG2 Assay for Nuclear Size (AID 2282907); conditions: high-content imaging, actives raise or lower the signal
Method in brief: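 HepG2 human liver cells were exposed for 24 hr to compounds at 0.39–200 uM (ten concentrations, duplicate) in 0.5% v/v DMSO. They were then formaldehyde-fixed, Triton-permeabilized and Hoechst 33342-stained, and nuclear diameter was imaged at 20x. Bidirectional fits were made against DMSO.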

[4] = APR_HepG2_CellLoss_24hr: Apredica 24-hour HepG2 Assay for Cell Loss (AID 2282908); conditions: high-content imaging;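 on AC50: fit in both directions so a hit may be cell loss or gain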
Method in brief: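 Compounds were tested at 0.39–200 uM in duplicate with 0.5% v/v DMSO final. Cells were then fixed in 3.7% formaldehyde, Hoechst 33342 nuclei were imaged at 20x by HCS, and cell number was fitted bidirectionally against DMSO.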

[5] = APR_HepG2_MicrotubuleCSK_24hr: Apredica 24-hour HepG2 Assay for Microtubule CSK Stabilty (AID 2282909); conditions: HepG2 microtubule cytoskeleton imaging, actives raise or lower the signal
Method in brief: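 HepG2 cells exposed 24 h to compounds at 0.39–200 uM (duplicate, 0.5% v/v DMSO final), then fixed, permeabilized and immunostained for alpha-tubulin with Hoechst 33342. Cytoskeleton imaged at 20x; bidirectional fit versus DMSO baseline.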

[6] = APR_HepG2_MitoticArrest_24hr: Apredica 24-hour HepG2 Assay for Mitotic Arrest (AID 2282910); conditions: high-content imaging, actives raise or lower the signal
Method in brief: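 HepG2 cells, 24 h exposure at 0.39-200 uM (10 concentrations, duplicate, 0.5% DMSO). Fixed, stained for phospho-histone H3 with Hoechst; imaged by high-content microscopy, bidirectional fit versus DMSO.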

[7] = APR_HepG2_MitoMembPot_24hr: Apredica 24-hour HepG2 Assay for Mitochondrial Membrane Potential (AID 2282911); conditions: imaging, actives raise or lower the signal
Method in brief: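 Cells are dosed for 24 hr across 0.39 to 200 uM with solvent held at 0.5% DMSO. They are then stained with 250 nM MitoTracker Red CMXRos for 30 min, fixed in 3.7% formaldehyde and imaged.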

[8] = APR_HepG2_MitoMass_24hr: Apredica 24-hour HepG2 Assay for Mitochondrial Mass (AID 2282912); conditions: high-content imaging, actives raise or lower the signal
Method in brief: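 Human HepG2 liver cells were exposed for 24 hr to compounds at 0.39–200 uM (duplicates, 0.5% v/v DMSO final). They were stained live with 250 nM MitoTracker Red CMXRos for 30 min, fixed in 3.7% formaldehyde, and imaged by HCS fluorescence; signals were fitted bidirectionally against DMSO.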

[9] = APR_HepG2_p53Act_24hr: Apredica 24-hour HepG2 Assay for p53 Activation (AID 2282913); conditions: high-content imaging, actives raise or lower the signal;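 further: p53 protein immunofluorescence averaged per cell in HepG2 with Hoechst nuclei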
Method in brief: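 Human HepG2 liver cells; 24 hr cpd treatment, 0.39–200 uM, 0.5% DMSO final. Fixed in 3.7% formaldehyde, permeabilized with 0.5% Triton X-100, stained with anti-p53/Cy5 plus Hoechst 33342. Six images per well at 20x; gain or loss vs DMSO.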

[10] = APR_HepG2_CellCycleArrest_72hr: Apredica 72-hour HepG2 Assay for Cell Cycle Arrest (AID 2282914); conditions: high-content imaging, actives raise or lower the signal
Method in brief: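 Read-out is Hoechst-stained nuclear DNA content measured by automated fluorescence imaging (20x, six images per well), fitted in both directions relative to DMSO. Human HepG2 liver cells received 0.39–200 uM compound for 72 hr at 0.5% v/v DMSO.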

[11] = APR_HepG2_CellLoss_72hr: Apredica 72-hour HepG2 Assay for Cell Loss (AID 2282915); conditions: high-content imaging
Method in brief: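 HepG2 cells exposed 72 h to compound at 0.39–200 uM (10 concentrations, duplicate) in 0.5% DMSO. Fixed with 3.7% formaldehyde and Hoechst 33342-stained. Imaged at 20x; nuclear count gives cell number, fitted bidirectionally versus DMSO.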

[12] = APR_HepG2_P-H2AX_72hr: Apredica 72-hour HepG2 Assay for H2AX Phosphorylation (AID 2282916); conditions: imaging, actives raise or lower the signal;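 further: phospho-histone H2A.x immunostain intensity per cell marking DNA damage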
Method in brief: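 HepG2 human liver cells were exposed for 72 hr to compounds at 0.39–200 uM (10 concentrations, duplicate per plate) in 0.5% v/v DMSO. Fixed, permeabilized cells were immunolabeled for phospho-histone H2A.x with Hoechst 33342 and imaged by HCS fluorescence; bidirectional fit versus DMSO.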

[13] = APR_HepG2_MitoMembPot_72hr: Apredica 72-hour HepG2 Assay for Mitochondrial Membrane Potential (AID 2282917); conditions: imaging, actives raise or lower the signal
Method in brief: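 HepG2 cells dosed 72 hr with compound at 0.39–200 uM in duplicate, 0.5% v/v DMSO final. Mitochondria stained with 250 nM MitoTracker Red CMXRos for 30 min before formaldehyde fixation, imaged by high-content fluorescence; bidirectional fit versus DMSO.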

[14] = APR_HepG2_MitoticArrest_72hr: Apredica 72-hour HepG2 Assay for Mitotic Arrest (AID 2282918); conditions: high-content imaging, actives raise or lower the signal
Method in brief: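 Read-out is phospho-histone H3 immunofluorescence with Hoechst nuclear segmentation, imaged at 20x. Human HepG2 liver cells received ten concentrations (0.39–200 uM, final DMSO 0.5% v/v) for 72 hr before fixation. Gain or loss of signal was fitted relative to DMSO.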

[15] = APR_HepG2_P-H2AX_24hr: Apredica 24-hour HepG2 Assay for H2AX Phosphorylation (AID 2282920); conditions: high-content imaging, actives raise or lower the signal
Method in brief: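 HepG2, 24 hr, cpd 0.39–200 uM (10 conc, duplicate), DMSO 0.5% v/v final. Fix 3.7% formaldehyde, Triton X-100 permeabilize, anti-phospho-H2A.x 1:200 + Hoechst 2 ug/mL. Imaged, bidirectional fit vs DMSO.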

[16] = APR_HepG2_StressKinase_72hr: Apredica 72-hour HepG2 Assay for Stress Kinase (AID 2282921); conditions: HepG2 stress kinase (phospho-c-Jun) imaging, actives raise or lower the signal
Method in brief: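 Cells were exposed for 72 h to ten concentrations (0.39–200 uM, duplicate) at 0.5% v/v DMSO final, then fixed with 3.7% formaldehyde, permeabilized and immunostained for phospho-c-Jun (Cy3 secondary) with Hoechst nuclear counterstain.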

[17] = APR_HepG2_StressKinase_24hr: Apredica 24-hour HepG2 Assay for Stress Kinase (AID 2282922); conditions: HepG2 stress kinase (phospho-c-Jun) imaging, actives raise or lower the signal
Method in brief: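 HepG2 cells exposed 24 h to 0.39–200 uM compound in duplicate (0.5% v/v DMSO final). Cells fixed in 3.7% formaldehyde, permeabilized and immunostained for phospho-c-Jun; read by high-content fluorescence imaging, fitted bidirectionally against DMSO.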

[18] = APR_HepG2_p53Act_72hr: Apredica 72-hour HepG2 Assay for p53 Activation (AID 2282923); conditions: high-content imaging, actives raise or lower the signal;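 further: average cellular p53 protein immunofluorescence intensity in HepG2 cells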
Method in brief: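 Cells were dosed for 72 hr with compounds at 0.39–200 uM in duplicate (final DMSO 0.5% v/v), then fixed in 3.7% formaldehyde, permeabilized with Triton X-100 and immunostained for p53 (Cy5) with Hoechst 33342 nuclear counterstain.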

[19] = APR_HepG2_MitoMass_72hr: Apredica 72-hour HepG2 Assay for Mitochondrial Mass (AID 2282924); conditions: high-content imaging, actives raise or lower the signal;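 further: MitoTracker Red CMXRos stain intensity per cell imaged as mitochondrial mass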
Method in brief: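 HepG2 cells dosed 72 hr at 0.39–200 uM (0.5% DMSO), in duplicate. MitoTracker Red CMXRos 250 nM loaded 30 min before formaldehyde fixation; high-content fluorescence imaging, bidirectional fit versus DMSO.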

[20] = APR_HepG2_MicrotubuleCSK_72hr: Apredica 72-hour HepG2 Assay for Microtubule CSK Stabilty (AID 2282919); conditions: HepG2 microtubule cytoskeleton, high-content imaging, actives raise or lower the signal
Method in brief: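 HepG2 cells were exposed 72 hr to compound at 0.39–200 uM in duplicate (0.5% DMSO final), then fixed and permeabilized. Alpha-tubulin immunofluorescence was imaged by high-content microscopy, with bidirectional fitting against DMSO and taxol as positive control.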

Measured: AC50

Oc1ccc2ccccc2c1N=Nc1ccccc1
active: [1] 6.47 µM | [4] 34 µM | [6] 27.1 µM | [7] 0.0816 µM | [10] 0.813 µM | [11] 0.606 µM | [12] 2.49 µM | [19] 0.0806 µM
not listed: [20]
inactive: all other assays above

Cc1ccccc1Cl
not listed: [10]
inactive: all other assays above

Cc1cccc(Nc2cc(Cl)nc(SCC(=O)O)n2)c1C
inactive: all assays above

O=[N+]([O-])C(CO)(CO)CO
active: [11] 107 µM | [12] 118 µM | [14] 105 µM | [16] 112 µM | [18] 119 µM
not listed: [20]
inactive: all other assays above

Cc1nc(-c2ccc3c(c2)CCN(CCC2CCC(NC(=O)/C=C/c4ccc(F)cc4)CC2)CC3)no1 (stereo unspecified)
active: [12] 25.2 µM | [14] 24.2 µM | [16] 16.2 µM | [18] 23.8 µM
not listed: [20]
inactive: all other assays above

Nc1ccc2c(c1)C(=O)c1ccccc1C2=O
active: [10] 16.1 µM | [11] 11.5 µM | [12] 16.2 µM | [14] 10.2 µM | [15] 21.2 µM | [18] 19.3 µM
inactive: all other assays above

Source: PubChem BioAssay (EPA / NIEHS)
